Results: PubChem BioAssay (NCI)
This is part of a sample that, as a whole, favours compounds with a hit. Of some 83,000 tested, about 20% had one in any assay.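 Activity criterion: percent growth below 10, measured after cells in 96-well plates were exposed to a single compound concentration for 48 hours.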 Values without a mark were called inactive. Calls of active or inactive are those of the source.

Assays:
Assay in all cases: NCI-60 one-dose screen, 48 h (100 = growth as untreated, 0 = no growth, -100 = all killed)
A549/ATCC NSCLC = settings: 10 µM unless noted
DU-145 prostate = settings: 10 µM unless noted
RXF 393 renal = settings: 10 µM unless noted
SF-295 CNS = settings: 10 µM unless noted
SF-539 CNS = settings: 10 µM unless noted
UACC-257 melanoma = settings: 10 µM unless noted
HT29 colon = settings: 10 µM unless noted
SNB-75 CNS = settings: 10 µM unless noted
SK-MEL-5 melanoma = settings: 10 µM unless noted
SK-MEL-2 melanoma = settings: 10 µM unless noted
CAKI-1 renal = settings: 10 µM unless noted
A498 renal = settings: 10 µM unless noted
HL-60(TB) leukemia = settings: 10 µM unless noted
MOLT-4 leukemia = settings: 10 µM
OVCAR-8 ovarian = settings: 10 µM unless noted
IGROV1 ovarian = settings: 10 µM
HS 578T breast = settings: 10 µM unless noted
HCT-15 colon = settings: 10 µM
LOX IMVI melanoma = settings: 10 µM unless noted
ACHN renal = settings: 10 µM unless noted

SMILES	growth (A549/ATCC NSCLC)	growth (DU-145 prostate)	growth (RXF 393 renal)	growth (SF-295 CNS)	growth (SF-539 CNS)	growth (UACC-257 melanoma)	growth (HT29 colon)	growth (SNB-75 CNS)	growth (SK-MEL-5 melanoma)	growth (SK-MEL-2 melanoma)	growth (CAKI-1 renal)	growth (A498 renal)	growth (HL-60(TB) leukemia)	growth (MOLT-4 leukemia)	growth (OVCAR-8 ovarian)	growth (IGROV1 ovarian)	growth (HS 578T breast)	growth (HCT-15 colon)	growth (LOX IMVI melanoma)	growth (ACHN renal)
CO[C@@H]([CH2][Hg][S]C#N)[C@@H]([CH2][Hg][S]C#N)OC	102%	99.2%	57.8%	113%	125%	86.8%	79.4%	84.5%	107%	106%	107%	118%	62.9%	101%	107%	63.9%	98.6%	–	–	–
O=[N+]([O-])c1ccc(/C=C/C=C/c2ccc(S(=O)(=O)F)cc2)c(Cl)c1	98.6%	107%	92.2%	93.1%	104%	96.5%	96%	71.7%	97.9%	84%	98.3%	100%	91.9%	84.1%	99%	104%	111%	98%	102%	102%
N#C[Se]CCCNS(=O)(=O)C1CC2C=CC1C2 (stereo not given)	-34.1% (active)	-68% (active)	-90% (active)	-80.7% (active)	-77.9% (active)	-55.3% (active)	1.16% (active)	–	-70.8% (active)	-24.4% (active)	-99.1% (active)	–	-41.1% (active)	5.9% (active)	-27.1% (active)	-52.5% (active)	-25.9% (active)	-1.27% (active)	-76.8% (active)	-67% (active)
[Cl][Hg][n]1cnc2c(Cl)c(Cl)c(Cl)cc21	86.7%	100%	140%	96.1%	101%	96.2%	81.2%	104%	102%	–	103%	104%	99.9%	107%	101%	99.7%	79.5%	100%	79.6%	97.9%
CC(=O)Nc1ccc(Cc2ccc(NC(C)=O)cc2)cc1	95%	130%	89.4%	108%	104%	99.1%	104%	93.4%	104%	125%	88.9%	129%	49.1%	76.3%	95.6%	116%	121%	107%	99.8%	101%
C[C@@H]1CC[C@@H]2[C@@H]1[C@H](OC(=O)/C=C/C1CCCCC1)[C@]1(C3CCCCC3)C[C@@H](OC(=O)CO)[C@@]2(C)O1	60.6%	82.1%	13.3%	72.7%	95.9%	61.7%	31.4%	76.9%	84.8%	73.7%	-21.9% (active)	-83.3% (active)	8.36% (active)	–	23%	75.7%	-28.1% (active)	48.4%	–	14.9%
O=C(C(=O)N1CCCC1)c1cn(CCCCCn2cc(C(=O)C(=O)N3CCCC3)c3ccccc32)c2ccccc12	85.2%	100%	108%	93.9%	94.8%	102%	–	74.9%	75.9%	114%	73.9%	94.1%	109%	–	90.8%	98.8%	94.4%	97.5%	–	87.8%
Oc1ccc(O)c2c1C1(Cl)C(Cl)=C(Cl)C2(Cl)C1(Cl)Cl	46.1%	63.2%	29.8%	21.7%	68.2%	46.6%	66.4%	31.6%	42.3%	31.3%	34.6%	34.9%	31%	54.3%	74%	38.3%	55.6%	45.3%	43.1%	48.2%
COP(=S)(OC)Oc1ccc(SC)c(C)c1	–	111%	107%	91.5%	94.4%	–	103%	89.6%	98.9%	103%	92.6%	94.3%	–	–	–	99.7%	110%	105%	93.3%	101%
CCOC(=O)Nc1cc(Cl)c([N+](=O)[O-])c(NC(=O)OCC)n1	95.2%	107%	99.3%	101%	107%	88.8%	82.5%	97.3%	91.8%	74.6%	-95.5% (active)	93.1%	38.2%	79.6%	64.6%	55.6%	106%	–	61.5%	53.6%
CCOC(=O)/C(C#N)=C/c1ccc(N(CCCl)CCCl)cc1	85.2%	98.8%	93.3%	43.6%	84.9%	103%	92.5%	73.3%	97.9%	99.2%	-9.24% (active)	95.5%	85.2%	84.7%	71.6%	48.4%	103%	91.1%	92%	72.8%
COC(=O)C[Se]C(=O)c1ccccc1OC(C)=O	33.7%	61.8%	78.9%	53.3%	75.1%	59.7%	33.2%	–	90.6%	87.4%	87.8%	–	-4.01% (active)	86%	45.4%	52%	66.1%	46.4%	59.6%	72%
O=C1NC(=O)C(=Cc2cn(Cc3ccccc3)c3ccccc23)C(=O)N1	–	100%	86.9%	37.2%	89.1%	34.2%	105%	77.6%	101%	105%	62.4%	-72.6% (active)	96.3%	132%	81.1%	-26.7% (active)	78%	93.8%	83.4%	92.7%
COc1ccc(C2SCC(=O)Nc3c2c(C)nn3-c2nc3ccc(C)cc3s2)cc1O (stereo not given)	29.3%	73.5%	50.2%	32.4%	31%	70.1%	10.5%	32.6%	16.6%	-1.24% (active)	31.1%	40.9%	3.8% (active)	18.2%	50.7%	52.7%	42.2%	23.9%	36.9%	44.2%
c1ccc(CCN2CCCCC2Cc2ccccc2)cc1 (stereo not given)	96.2%	–	117%	91.4%	101%	98.5%	72.8%	107%	94.8%	87.7%	101%	89.5%	80.3%	92.7%	106%	92.5%	116%	104%	90.9%	94.6%
O=C(c1cccs1)C1NO[N+]([O-])=C1c1cccs1 (stereo not given)	86.9%	120%	-25.1% (active)	107%	36.3%	46.2%	–	-11.5% (active)	112%	–	-62.9% (active)	113%	9.45% (active)	38.5%	24.5%	7.37% (active)	83%	64.9%	-100% (active)	22.8%
C/C(=C\C(=O)O[C@H]1[C@@H]2[C@H](C)CC[C@H]2[C@]2(C)O[C@@]1(C1CCCCC1)C[C@H]2OC(=O)CO)c1ccccc1	40.8%	66.1%	-10.1% (active)	50.5%	77.2%	44.2%	9.35% (active)	68.3%	71.7%	55.8%	-25% (active)	-83% (active)	-27.8% (active)	–	19%	71.1%	-28.1% (active)	18.7%	–	-16.5% (active)
